Assay results as given in PubChem BioAssay AID1508600 (Functional Genomics Laboratory (NCATS/FGL), 2020).
In all, about 53,000 sequences went through this assay and about 3,700 (7%) were called active. Only a selection was taken, and actives are over-represented in it overall. A number with no mark means an inactive call.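 Rule for the calls: active = gene knockdowns whose robust z-score for IL-1 alpha signal is at least 2 or at most -2, so actives lie on both sides; inactive = the rest.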

Assay: Components of the Cytosolic LPS Sensing Pathway: Gene Identification via Genome-wide siRNA Screen;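 note: robust z of the log signal after scaling to non-targeting control siRNA wells of the plate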
Conditions: RAW264.7 macrophages, IL-1a HTRF, actives lie on both sides, screened at 100 nM (by protocol), cells primed 5 h with Pam3CSK4 first
Method in brief: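 Cells (RAW264.7, 1×10^4 per well) were transfected with siRNA at 100 nM and cultured 48h at 37 degrees C. Pam3CSK4 was added for 5 hours; LipidA transfection followed for 24 hour. IL-1a was then measured by HTRF.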

Sequence	z-score
GGAUCUUCCAAGUUGUCUGTT against Srm	2.42 (active)
GGUCAUUCAGCUGGAAGAUTT against Zfp143	-1.07
CGAAGGCUUUUGAAUUCAATT against Pcdh17	0.41
GCUGUUGAUUGUAAGCAAUTT against Mtap	0.0958
GGAAACAAGGGACUCUGUATT against Col4a4	0.906
GGAACCAAGCCAUGAUUUUTT against Mrgprb2	0.646
GGUGUCUUUUUUUACAAGATT against Tnfsf11	0.233
GGAUCAACAGUCAAUUGUGTT against Tax1bp1	-2.16 (active)
CCGAUCUGAUAUAGUAGAATT against Stk31	2.18 (active)
GGAGAGAAAGAAUUUCAUCTT against Chordc1	0.185
GCAUCAUCGUGGGAAACCUTT against Olfr1284	0.331
GGCUAAAGAAUAAAGAUCCTT against Cadm2	1.66
GGAGGGACAUGAUUUUGAATT against Pfkfb2	2.22 (active)
GGGAGAUAUGCAAUGAAUATT against Creb5	-1.34
GGCCAAGUUCCAUAUCACCTT against Eefsec	0.46
GCCACGACCUGGAACAACUTT against Taf6l	-0.479
GGCAAUGUCUUUAAAAUACTT against Txndc8	-0.724
CCUACGGCAAACAGAGACUTT against Klk6	-2.29 (active)
GGUGAACGACUCCAUGUAUTT against Nectin1	-0.448
GCCAUCGCUAACUUACGGATT against Gdpd5	-1.81
GGUUCACGGGUUCUAAGAUTT against Eif1b	2.35 (active)
GGAACAUCUACAUUGUGGCTT against Tspan14	0.402

Sequence	z-score
GGCAGAUGGCCGAAUUGAUTT against Rest	-1.13
CCUUGUAUGGAGAUAUUCCTT against Aph1b	-0.573
CCAUGGACUUUCUCGAAGATT against Ceacam11	0.612
GCCAAUAGCUCCAGCUUGATT against Olfr668	0.534
GGCUGUAUGACUCAGCUCUTT against Olfr711	-0.912
GGAAUAGGCCUUCUUGCUGTT against Matr3	-0.395
GGAUCUGGAUACUUUUCCATT against Arhgap22	-2.09 (active)
GUGGAAAACAAGUGGCGGUTT against Cox7c	0.241
GGCUUUCUUUGCCAUGACCTT against Copg1	-2.93 (active)
GGAACUGGAGAUGCACAGCTT against Mtcl1	1.2
GCCUGGAUACAAUUACCCUTT against Tc2n	-0.893
GAUAUAAAGCCUUCAACACTT against Olfr912	-1.48
GGAGCUCUUUGAGUACAUCTT against Ift46	2.48 (active)
GGAAAGAUUGUUUGAAGGCTT against Cask	-0.252
GCUCACUAUGUAAAGAGAATT against Itpk1	0.807
GGUGGAUGGAUCACUGAGUTT against B230325K18Rik	-0.347
GGCAAUUCAAACAAUGCAGTT against Orm1	-1.41
GGAGCUGAGGGAACCUUGUTT against Slc35c1	-2.67 (active)
CAGCAUGAUGAUGGAGACCTT against Sox1	0.708
GGAAUUAUGAUGUAGACAGTT against Garre1	0.662
GCAUCUACCAUGGAAAUAUTT against Clcn7	0.053
GGAAUUUGCUGCCCUCCUATT against Smad3	-0.206

Sequence	z-score
GCAAAGGAUCGCUUGAAAATT against Mrpl40	-1.15
GGCAGAAAGAUUAUGAGUUTT against Gpr171	2.35 (active)
GCCUUUGUACAAUGACUAUTT against Prpf38a	-0.127
GGAGCCUCCAAGUUGUAAGTT against Ifi27l2b	0.748
GCUCACACUCUUCAUUAUCTT against Olfr1408	-2.91 (active)
GGCAAACUCGGGUAUACACTT against Mybpc1	0.394
GGCCCAUCUGAGGAAGCUUTT against Magea4	-1.55
GGCAUGUAAUUUGAUGAUCTT against Mansc1	-1.48
GGACAUUUUAAUGUGCUCATT against Erlin2	0.0602
GGUAGAAGAGUCUGAUCAUTT against Sfrp1	-0.0589
GGAGCAGUCUAUCUUUGGUTT against Dbn1	1.3
GCCAUUAUGACAGAACGCATT against Adra1d	-0.606
GCCAUAUGGGCAGAUGUUUTT against Sec24b	-0.682
GGAUCUCUUAGGUAUCUUATT against Nlrp14	1.45
GCCUUCUUGAACUGAAAGATT against Spc24	-2.04 (active)
GGAUAAUUCACAGUUCAAATT against Tlk1	1.14
CCGUGUAAGGUGUGGAGUGTT against Mcat	-2.27 (active)
GGAGAUACCGGGAAUCCAATT against Rpl19	0.146
GGGCAAGAACUACAUCUGCTT against Wdr18	-0.288
GGGUUGAUUAAAGUUUAACTT against Gsx2	1.4
GGAAAUUGUGAGAAGAACUTT against Slx4ip	2.33 (active)
GCCUGUUUAGAAUUAGAGATT against Plekhs1	0.135

Sequence	z-score
GGAAAUAAACAAGUCCCACTT against Urm1	0.465
ACAAAUCCACGUGCAAUGUTT against Cyp2d9	0.943
GGUCAUAGCAUCUACGGCUTT against Gm4793	-0.11
GGUCAACCAUUCCUCUUGATT against Ccdc9b	0.409
AAGGACGAUCCUGAUUUCATT against Gm5431	0.828
GGAAAAGCAUCAAUUGAUGTT against Abca8b	-1.02
GGAAAAUCUCCGUUGUCUCTT against Acin1	-2.76 (active)
GGCAAAAUCUAUUGUCUUCTT against Ran	-2.2 (active)
GGAGUUUGAUCAGAUCCUATT against Asf1b	1.74
GGUCCAUUGCUAAAGACUGTT against Tcf19	0.0971
CCCUUGUCCAGUGUGAGUUTT against Tmem184b	1.07
CGGGAUCUUAGAAGAGCAATT against Ptpre	2.6 (active)
GGCUUCAGAUUUCGAUAUGTT against Nfkb2	1.02
GCAUGGACAAAUGUCCCUGTT against Lce1f	-0.24
GGAACCAUCUUCAACCAACTT against Eme1	-1.44
CGAUGGAAGUUUAAACCUCTT against Htr1a	0.326
GGAAGAACUUGUCUCUUUUTT against Tmtc2	0.501
GGUGGAGGUGUGAUGGAUUTT against Slamf1	5.09 (active)
GCCACGGGUAUAUCUAUAGTT against Tigd4	-0.296
GGUCUCCCUUCAGUAUGAGTT against Cela3b	-0.602
CCUACUAUACAAUUCUGCUTT against Clns1a	0.556
GGUGGCAGACUGUGUUUAUTT against B3gnt8	-2.08 (active)

Sequence	z-score
CGAAAUCCUAGUUUCGUCCTT against Spns1	3.29 (active)
GGGCCAAGUUCCGAAAGAATT against Dmbx1	-0.443
GGACCUGUUUGAUUUGGUGTT against Nf2	0.8
GGAAAAAUACUCCAUAUUCTT against Enam	0.0353
GGUCAUGAUCAAGACACAUTT against Tmem63c	0.371
CGUGAAGAUUCUUAAGGCGTT against Ppil1	0.716
GGAGACUAUUACCAUACUGTT against P4ha2	-0.991
GCUUCUCUACACCACAGACTT against Olfr796	-0.0426
GGUAUUCACACUGAAGCCCTT against H2-DMa	0.108
GGCAACAUGGUGAUCAUCGTT against Olfr323	-0.461
GCUUCCAAUUACUUAUCCATT against Phc3	-0.0705
GGUACAGAAACAGUUAGUUTT against Olfr432	0.328
GGGAAAAUCCACUUUUAAGTT against Hs2st1	-0.0469
GGUGGAGGAUUUUUCAGAUTT against Hs6st2	2.42 (active)
GGAGAUUCAUCGCUACCUUTT against Ccna1	2.46 (active)
GGAUUCCAAUUUUAUUCCATT against Brca1	1.57
GGAGAGAAGAAAAAGAAGGTT against Rrbp1	0.647
GCUCAACCCAUUCUUUGAUTT against Cep295nl	0.407
GGAAACAUCUUGUUGAAGATT against BC106179	0.361
CCACCUCCUCUCGAUACAATT against Zfp36	0.993
